Screen size: about 16,000 compounds; about 4,000 (25%) were called active. About 26% were inconclusive and are not listed. The call rests on the fitted dose curve; in most records, active means well fitted curve in the direction sought with a large enough effect; inconclusive means small, poorly fitted or top-dose-only effect, or effect the other way; inactive means no such curve, though single readings can be large or run the other way. A selection follows.
On the % scale 0 is the no-effect control and ±100 the full control effect.

For the assay, the target named is Cytochrome P450 2C9 (Homo sapiens) (UniProt P11712). Briefly: Cytochrome panel assay with activity outcomes. The following applies: recombinant CYP, pro-luciferin dealkylation, luminescence, p450-cyp2c9; series mostly up to 57.1 µM; activity, negative = inhibition: at the top concentration.
Chain of Cytochrome P450 2C9 (Homo sapiens) (P11712 whole entry, looked up): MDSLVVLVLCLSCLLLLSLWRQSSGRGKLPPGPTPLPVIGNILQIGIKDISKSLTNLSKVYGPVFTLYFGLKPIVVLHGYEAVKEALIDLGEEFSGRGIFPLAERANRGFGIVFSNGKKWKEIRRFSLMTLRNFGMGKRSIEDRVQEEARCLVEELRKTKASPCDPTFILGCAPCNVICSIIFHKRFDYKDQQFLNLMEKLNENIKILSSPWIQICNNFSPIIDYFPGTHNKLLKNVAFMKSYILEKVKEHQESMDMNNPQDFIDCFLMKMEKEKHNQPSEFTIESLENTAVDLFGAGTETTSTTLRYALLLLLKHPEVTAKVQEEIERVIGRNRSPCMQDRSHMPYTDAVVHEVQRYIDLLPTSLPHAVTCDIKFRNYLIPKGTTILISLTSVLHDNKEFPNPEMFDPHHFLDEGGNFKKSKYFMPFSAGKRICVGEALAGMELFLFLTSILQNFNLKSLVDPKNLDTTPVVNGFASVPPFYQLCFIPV
One may read the AC50 as the midpoint of the concentration-response curve, whichever way the signal moves. Regarding `COc1cc(NC(=O)c2cc3nc(-c4ccccc4)cc(-c4ccccc4)n3n2)cc(OC)c1OC`, the AC50 was 2.24 µM (active).

Consider `Cc1ccc2c(c1)N(CC(=O)NCc1cccs1)C(=O)C(C)O2` (stereo not given), for which the “activity, negative = inhibition” value is 24.4% (inactive).

Turning to `c1nc(NCCN2CCOCC2)c2cc(-c3ccc4c(c3)OCO4)ccc2n1`, the “activity, negative = inhibition” value is 6.81% [at 2.29 µM] (inactive). As to `Cc1onc(-c2ccccc2Cl)c1C(=O)NCC(=O)O`, the “activity, negative = inhibition” value was -18% (inactive).

As for `O=C1C(=O)N(c2cccc(Cl)c2)C(c2ccccc2[N+](=O)[O-])/C1=C(\O)c1ccccc1` (stereo not given), the concentration at half-maximal activity (AC50) was 2 µM (active).

Regarding `O=C(Nc1ccccc1N1CCOCC1)c1cnccn1`, the AC50 is 2 µM (active). Same read-out and setting: under `COc1ccc(C2C(=O)N(CCc3ccccc3)CC(=O)N2C2CCCC2)cc1` (stereo not given) stands 22.4 µM (active). Consider `COc1cccc(/C=N/NC(=O)c2c(-c3ccccc3)noc2C)c1`, for which the AC50 was 3.55 µM (active). On to `CN1C2C=C(N(CCc3c[nH]c4ccccc34)C(=O)c3ccc(Cl)cc3)CC1CC2` (stereo not given), for which the AC50 is 1.78 µM (active).

`Cc1ccc(S(=O)(=O)NC(CC(C)C)C(=O)Oc2ccc3c4c(c(=O)oc3c2)CCC4)cc1` (stereo not given): the “activity, negative = inhibition” value is -27.3% (inactive).

As to `Cc1noc(C)c1-c1nc(N2CCOCC2)c2ccccc2n1`, the activity, negative = inhibition is 4.41% [at 2.29 µM] (inactive).

Regarding `COc1ccccc1-c1cncnc1N1CCN(C)CC1`, the activity, negative = inhibition was 3.41% [at 2.29 µM] (inactive). With `CN(C(=S)NC(=O)c1ccccc1Br)C1CCCCC1`, the “activity, negative = inhibition” value is -17.8% (inactive). Take `COc1ccc(Cn2nnnc2C(c2ccccc2Cl)N2CCC(C(N)=O)CC2)cc1` (stereo not given): the AC50 is 15.8 µM (active). In the case of `CC(=O)OCCNC(=O)c1cccnc1`, the “activity, negative = inhibition” value was 13.2% (inactive). Same read-out and setting: to `C/C(=N\O)c1ccc2[nH]ccc2c1` belongs -8.4% (inactive); to `O=C(O)CCC(=O)N1CCC[C@H]1C(=O)O`, 21.5% (inactive). `O=P(O)(O)O[C@@H]1O[C@H](CO)[C@@H](O)[C@H](O)[C@@H]1O`: the activity, negative = inhibition is 8.79% [at 11.4 µM] (inactive). On the same count and under the same terms, under `CS(=O)(=O)N1CCC2(CCN(Cc3nccs3)CC2)CC1` stands -16.9% (inactive). Still for that read-out and setting: to `CN1CCN(c2ncc3nc(-c4ccc(Cl)cc4)c(=O)n(CCC#N)c3n2)CC1` belongs -0.813% (inactive).

With `CC[N+](CC)(CC)CC[C@](O)(c1ccccc1)C1CCCCC1`, the activity, negative = inhibition is -9.66% [at 25.6 µM] (inactive). With `C/C(CC(=O)NCc1ccco1)=N\NC(=O)Cc1ccccc1`, the “activity, negative = inhibition” value was -20.5% (inactive). On the same count and under the same terms, to `CCOC(=O)NNC1CC(=O)N(c2ccc(OC)cc2)C1=O` (stereo not given) belongs -14.3% (inactive). Same read-out and setting: to `O=C(NCCC[N+]1=CC=N[C@H]1c1ccccc1)N1CCCc2nc(-c3ccc(Br)cc3)ccc21` belongs -48.1% [at 11.4 µM] (inactive). With `CCOC(=S)SCC(=O)O`, the activity, negative = inhibition is 4.25% [at 11.4 µM] (inactive). Regarding `C=CCSc1nc2ccccc2n1C(=O)/C=C/c1cc(OC)c(OC)c(OC)c1`, the AC50 was 7.94 µM (active).

These data come from PubChem BioAssay AID1851 (National Center for Advancing Translational Sciences (NCATS), 2009).
